Assay results published in PubChem BioAssay (NCI).
About 79,000 compounds went through this panel and 15% of them were active in at least one assay; those are over-represented in the sample as a whole. A number with no mark means an inactive call. Activity calls are given as the source filed them. Cut-off read from the data, not from the text of the source: active = growth inhibition above about 70%; inactive = the rest.

Columns and labels:
[1] = NCI Yeast Anticancer Drug Screen. Data for the rad50 strain (AID 155);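 note: 0% = growth of vehicle-only cultures of the same strain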; settings: S. cerevisiae rad50 strain growth inhibition, active compounds read high
Outline: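 Compounds were tested on a yeast strain with an engineered DNA damage repair alteration; the reported value is growth inhibition normalised to vehicle treatment.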

[2] = NCI Yeast Anticancer Drug Screen. Data for the mec2-1 strain (AID 157); settings: S. cerevisiae mec2-1 strain, active compounds read high
Outline: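 Strain: mec2-1 (DNA repair/cell cycle alteration). Compound exposure, then growth measured; inhibition expressed relative to vehicle.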

[3] = NCI Yeast Anticancer Drug Screen. Data for the sgs1 mgt1 strain (AID 161);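 note: 0% = growth of cultures given vehicle only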; settings: S. cerevisiae sgs1 mgt1 strain, active compounds read high
Outline: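 Read-out: growth inhibition vs vehicle controls. Cells: mutant yeast strain deficient in DNA damage repair.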

[4] = NCI Yeast Anticancer Drug Screen. Data for the cln2 rad14 strain (AID 165);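 note: 0% = growth equal to vehicle treated cultures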; settings: S. cerevisiae cln2 rad14 strain, active compounds read high
Outline: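 Compounds are applied to the cln2 rad14 yeast strain, and growth is then compared with that of vehicle-treated cultures to give inhibition.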

[5] = NCI Yeast Anticancer Drug Screen. Data for the bub3 strain (AID 167); settings: S. cerevisiae bub3 mutant strain, active compounds read high
Outline: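 Growth of a checkpoint-deficient yeast mutant is measured after compound exposure. Values represent inhibition relative to vehicle.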

[6] = NCI Yeast Anticancer Drug Screen. Data for the mlh1 rad18 strain (AID 175); settings: S. cerevisiae mlh1 rad18 strain growth inhibition, active compounds read high
Outline: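 Read-out is yeast growth inhibition, calculated against vehicle-only controls. The compound was applied to a strain engineered with DNA damage repair alterations.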

[7] = at 5.0 µM (retest, dose inferred, filed as 0.5)
[8] = at 50.0 µM (retest, dose inferred, filed as 5.0)

| SMILES | growth inhibition [1, 7] | growth inhibition [1, 8] | growth inhibition ([1]; at 50.0 µM) | growth inhibition [2, 7] | growth inhibition [2, 8] | growth inhibition ([2]; at 50.0 µM) | growth inhibition [3, 7] | growth inhibition [3, 8] | growth inhibition ([3]; at 50.0 µM) | growth inhibition [4, 7] | growth inhibition [4, 8] | growth inhibition ([4]; at 50.0 µM) | growth inhibition [5, 7] | growth inhibition [5, 8] | growth inhibition ([5]; at 50.0 µM) | growth inhibition [6, 7] | growth inhibition [6, 8] | growth inhibition ([6]; at 50.0 µM) |
| --- | --- | --- | --- | --- | --- | --- | --- | --- | --- | --- | --- | --- | --- | --- | --- | --- | --- | --- |
| CCCCCCCCCCCC[S+](C)CC(=O)[O-] (configuration not stated) | 20% | 74% (active) | 23.2% | 5% | 70% (active) | 48.8% | -2% | 78% (active) | 39.5% | 11% | 64% | 72% (active) | 19% | 89% (active) | 27.9% | 10% | 41% | 72.8% (active) |
| CN(C)c1ccc(/C=C/c2ccnc3ccccc23)cc1 | -6% | 95% (active) | 78.1% (active) | 0% | 97% (active) | 84.5% (active) | -1% | 97% (active) | 92.3% (active) | -10% | 35% | -15.1% | -1% | 97% (active) | 91.5% (active) | 19% | 93% (active) | 89.1% (active) |
| COC(=O)[C@]1(C)CCC[C@]2(C)c3ccc(C(C)C)cc3C(=O)[C@@H](Br)[C@@H]12 | 0% | 9% | 74.2% (active) | -2% | 46% | 51.9% | 3% | 58% | 63.5% | -12% | 44% | 22.1% | 2% | 52% | 82.4% (active) | -11% | 49% | 71.8% (active) |
| CCCCC(C=O)(C=C=C(C)C)CC (configuration not stated) | -4% | 28% | 51.4% | -2% | 0% | 52.1% | 0% | 35% | 61.3% | -7% | 26% | 36.4% | -13% | 2% | 66.3% | -32% | -4% | 16.9% |
| CCN(CC)CC(O)c1cc(-c2ccc(Cl)cc2)nc2cc(Cl)ccc12 (configuration not stated) | 2% | 99% (active) | 98% (active) | -3% | 100% (active) | 93.9% (active) | -1% | 99% (active) | 99.7% (active) | -2% | 99% (active) | 47.9% | -3% | 99% (active) | 78.5% (active) | 11% | 99% (active) | 98.3% (active) |
| C[C@@]1(CO)[C@H](O)CC[C@@]2(C)[C@H]1CC[C@H]1C[C@@H]3C[C@@]12CC[C@@]3(O)COC(=O)CN | 0% | 65% | 97.3% (active) | -1% | 98% (active) | 57.1% | -1% | 46% | 61.6% | -12% | 49% | 22.9% | 11% | 33% | 91.7% (active) | 6% | 97% (active) | 93.8% (active) |
| COc1ccc2nc3c4c(nccc4c2c1)-c1ncccc1C3=O | 93% (active) | 97% (active) | 89.2% (active) | 31% | 98% (active) | 87.5% (active) | 43% | 97% (active) | 90.8% (active) | 61% | 97% (active) | 90.6% (active) | 58% | 96% (active) | 89.5% (active) | 93% (active) | 97% (active) | -43% |
| COc1ccc2c(c1)C(N)=C(c1ccccc1)C2=O | 14% | 15% | 70.2% (active) | 16% | 8% | 28.2% | 16% | 28% | 63.1% | 17% | 10% | 0.55% | 24% | 19% | 59.2% | 21% | 9% | -31.8% |
| Cn1ccc(=Nc2ccc(NC(=O)c3ccc(N=c4ccn(C)c5ccc([N+](=O)[O-])cc45)cc3)cc2)cc1 | 86% (active) | 98% (active) | 79.7% (active) | 80% (active) | 98% (active) | 87.4% (active) | 92% (active) | 98% (active) | 87.3% (active) | 83% (active) | 96% (active) | 76.6% (active) | 93% (active) | 99% (active) | 87.5% (active) | 72% (active) | 95% (active) | 84.8% (active) |
